Experimental findings from PubChem BioAssay (NCI) are described below.

Holding throughout (assay): NCI-60 one-dose screen, 48 h (100 = growth as untreated, 0 = no growth, -100 = all killed)
What all share (details): 10 µM

For assay [1], the system named is SR leukemia.
The subject of assay [2] is RPMI-8226 leukemia.
The subject of assay [3] is OVCAR-8 ovarian.
For assay [4], the system named is OVCAR-5 ovarian.
Assay [5] deals with OVCAR-4 ovarian.
Assay [6] relates to SK-OV-3 ovarian.
Assay [7] deals with IGROV1 ovarian.
Assay [8] relates to OVCAR-3 ovarian.
Assay [9] relates to HS 578T breast.
Assay [10] has as its system NCI/ADR-RES ovarian.

The panel holds about 83,000 compounds, 20% with a hit somewhere; the sample as a whole holds those more often.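 Compound tested at a single concentration for 48 hours in 96-well plates; a percent growth value below 10 was scored as active.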 A number with no mark means an inactive call. Calls of active or inactive are those of the source.

In the case of `O=C/C=C/c1ccc([N+](=O)[O-])cc1Cl`, the growth in assay [1] is 0.062% (active); in [2], 82.1%; in assay [3] it was 91.2%; in [4] it was 115%; in [5], 114%; in assay [6], 104%. For the same compound, the growth in assay [7] was 82.5%; in [8], 108%; in [9] it was 108%; in assay [10] it was 101%.

Regarding `Cc1cc(OI)c(C(C)C)cc1-c1cc(C(C)C)c(OI)cc1C`, the growth in assay [1] was 84.8%; in assay [2] it was 103%; in assay [3], 104%; in [4], 94.4%; in assay [5], 109%; in assay [6] it was 92.4%. Moreover, the growth in assay [7] was 98%; in assay [8] it was 108%; in assay [9], 109%; in assay [10], 102%.

Consider `O=C(N/N=C/c1ccccc1O)c1ccccc1`, for which the growth is 16.9% in assay [1]; -30.3% (active) in [2]; 21.7% in [3]; 47% in assay [4]; 21.4% in assay [5]; 40.3% in assay [6]. Also, the growth was 22.1% in assay [7], 10.9% in [8], 82.9% in assay [9] and 13.4% in assay [10].

Consider `CCOC(=O)c1cc2c(n1Cc1ccccc1)-c1oncc1CC2`, for which the growth in [1] is 13.1%; in assay [2], 67.1%; in assay [3], 97%; in assay [4], 97.4%; in assay [5], 105%; in [6], 92%. The growth in assay [7] is 42.4%; in assay [8], -0.497% (active); in assay [9], 76.8%; in [10], 45.3%.

Consider `COc1ccc(-c2nnc(COc3ccc(NC(=O)Nc4cccc(C(F)(F)F)c4)cc3F)o2)cc1`, for which the growth was 3.93% (active) in assay [1]; 33.6% in [2]; 49.1% in assay [3]; 82.5% in assay [4]; 61.4% in [5]; 103% in assay [6]. Besides, the growth in assay [7] is 68.8%; in assay [8], 56.9%; in [9] it was 67.3%; in assay [10], 54.8%.

As for `O=C(c1ccccc1)C(Nc1ccccc1)c1ccccc1` (stereo not given), the growth in [1] is 96.2%; in assay [2], 84.8%; in [3] it was 87%; in assay [4] it was 93.3%; in assay [5], 92.3%; in [6], 96.9%. The growth in [7] was 75.9%; in assay [8], 97.1%; in assay [9], 95.1%; in assay [10], 93.1%.

On to `COc1ccc(/C=C2\SC(=S)N(CCCN3CCOCC3)C2=O)c(OC)c1`, for which the growth was 72.5% in assay [1]; 78.4% in assay [2]; 96.1% in assay [3]; 104% in assay [4]; 91.1% in [5]; 105% in assay [6]. Also, the growth in assay [7] is 115%; in [8], 103%; in assay [9], 99.1%; in assay [10] it was 92.6%.

As for `O=C(N/N=C\c1cc(Cl)ccc1O)c1ccncc1`, the growth was 26.8% in [1]; 52.7% in assay [2]; 44.5% in [3]; 83.9% in [4]; 31.4% in assay [5]; 59.4% in assay [6]. For the same compound, the growth is 33% in assay [7], 19.1% in assay [8], 125% in assay [9] and 26.8% in [10].

For the compound `O=[N+]([O-])c1ccc(S(=O)(=O)OCCCCOS(=O)(=O)c2ccc([N+](=O)[O-])cc2)cc1`, the growth in assay [1] is 100%; in assay [2], 106%; in [3], 108%; in assay [4], 103%; in [5], 108%; in assay [6], 115%. The growth in assay [7] is 115%; in assay [8], 105%; in [9] it was 105%; in assay [10], 98.9%.

For `Cc1nnc2c3nnc(-c4ccc(Cl)cc4)n3c3ccccc3n12`, the growth is 77% in [1]; 95% in assay [2]; 98.1% in assay [3]; 100% in assay [4]; 115% in assay [5]; 92.5% in assay [6]. In addition, the growth in assay [7] was 91.8%; in [8], 104%; in [9] it was 97.9%; in assay [10] it was 107%.

Take `NC1CCC(Nc2nc(NCc3cc(Cl)ccc3O)c3ncn(C4CCCC4)c3n2)CC1` (stereo not given): the growth was -15.9% (active) in [1]; -25.1% (active) in [2]; 8.24% (active) in assay [3]; 17.3% in assay [4]; -6.96% (active) in assay [5]; 2.6% (active) in assay [6]. Moreover, the growth in assay [7] was 1.62% (active); in assay [8] it was -20.2% (active); in assay [9], -1.92% (active); in [10], 26.3%.

`COC(=O)[C@]12CC[C@@H](C)[C@H](C)[C@@H]1C1=CC[C@@H]3[C@@]4(C)CC(=O)[C@H](O)[C@@](C)(CO)[C@@H]4C(=O)C[C@@]3(C)[C@]1(C)CC2`: the growth in assay [1] is -51.3% (active); in assay [2] it was -32.2% (active); in [3], -8.97% (active); in assay [4], 50.7%; in assay [5] it was 13.8%; in [6], 3.85% (active). Moreover, the growth is -27.7% (active) in [7], -27.3% (active) in [8], -1.78% (active) in assay [9] and -24.3% (active) in [10].

Take `COc1ccc(C(=O)/C=C/c2cc(-c3ccc(OC)c(OC)c3)n[nH]2)cc1OC`: the growth was 4.7% (active) in assay [1]; -45.9% (active) in assay [2]; -22.8% (active) in assay [3]; -8.32% (active) in [4]; -38.9% (active) in assay [5]; 41.2% in assay [6]. For the same compound, the growth is -32.7% (active) in assay [7], -42% (active) in assay [8], 46.6% in assay [9] and 4.63% (active) in [10].

Turning to `CCOC(=O)[C@@H](Cc1ccccc1)NC(=O)c1[nH]c2ccc(Cl)cc2c(=O)c1C`, the growth is 61.3% in [1]; 83.1% in [2]; 97.8% in assay [3]; 106% in [4]; 102% in [5]; 100% in assay [6]. Moreover, the growth is 96.2% in [7], 111% in assay [8], 94.2% in assay [9] and 106% in assay [10].
